Inconclusive results are not listed. The source made the active and inactive calls. Calls follow the shape of the dose curve; as a rule, active = well fitted cell-killing curve with a large enough effect; inconclusive = small, poorly fitted or top-dose-only effect, or effect the other way; inactive = flat fitted curve, though single readings scatter.
Key:
Test in all cases: Primary qHTS to identify gynecologic anti-cancer compounds using libraries of approved drugs and bioactive compounds (AID 1345084); also: nearly all actives have a fitted effect of over 55% in size
C33A = conditions: Gynecologic cancer cell panel viability, ATPlite luminescence, 48 h; series mostly up to 57.5 µM
Summary of the method: (§1)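 Cells, 1,000 per well, plated 16 h, then exposed 48 h at 37 C to compounds. Viability by ATPlite luminescence after 15 min at room temperature.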

CAOV3 = conditions: Gynecologic cancer cell panel viability, ATPlite luminescence, 48 h; series mostly up to 57.5 µM
Summary of the method: as §1

CASKI = conditions: Gynecologic cancer cell panel viability, ATPlite luminescence, 48 h; series mostly up to 57.5 µM
Summary of the method: as §1

Es-2 = conditions: Gynecologic cancer cell panel viability, ATPlite luminescence, 48 h; series mostly up to 57.5 µM
Summary of the method: as §1

HeLa = conditions: Gynecologic cancer cell panel viability, ATPlite luminescence, 48 h; series mostly up to 57.5 µM
Summary of the method: as §1

Hek293T = conditions: Gynecologic cancer cell panel viability, ATPlite luminescence, 48 h, control line for the selectivity index; series mostly up to 57.5 µM
Summary of the method: as §1

JEG-3 = conditions: Gynecologic cancer cell panel viability, ATPlite luminescence, 48 h; series mostly up to 57.5 µM
Summary of the method: as §1

OV90 = conditions: Gynecologic cancer cell panel viability, ATPlite luminescence, 48 h; series mostly up to 57.5 µM
Summary of the method: as §1

PA-1 = conditions: Gynecologic cancer cell panel viability, ATPlite luminescence, 48 h; series mostly up to 57.5 µM
Summary of the method: as §1

SKOV3 = conditions: Gynecologic cancer cell panel viability, ATPlite luminescence, 48 h; series mostly up to 57.5 µM
Summary of the method: as §1

Tov-21-G = conditions: Gynecologic cancer cell panel viability, ATPlite luminescence, 48 h; series mostly up to 57.5 µM
Summary of the method: as §1

Tov112D = conditions: Gynecologic cancer cell panel viability, ATPlite luminescence, 48 h; series mostly up to 57.5 µM
Summary of the method: as §1
% is scaled to controls: 0 for no effect and ±100 for the full control effect; potency is read from the fitted curve at half-maximal effect.

Nc1nc(-n2cc(C(=O)O)c(=O)c3cc(F)c(N4CC(O)C4)c(Cl)c32)c(F)cc1F
inactive: Potency (C33A) | Potency (CAOV3) | Potency (CASKI) | Potency (Es-2) | Potency (HeLa) | Potency (Hek293T) | Potency (JEG-3) | Potency (OV90) | Potency (PA-1) | Potency (SKOV3) | Potency (Tov-21-G) | Potency (Tov112D)

C=C1CC[C@@H]2[C@@](C)(CO[C@@H]3O[C@H](CO)C(O)[C@H](O)C3O)[C@H](O)CC[C@@]2(C)[C@@H]1CC/C(C)=C/CO (stereo partly specified)
inactive: activity change, negative = cytotoxicity (C33A) -18.4% [at 11.6 µM] | activity change, negative = cytotoxicity (CAOV3) 1.16% [at 11.6 µM] | activity change, negative = cytotoxicity (CASKI) -5.44% [at 11.6 µM] | activity change, negative = cytotoxicity (Es-2) 9.56% [at 11.6 µM] | activity change, negative = cytotoxicity (HeLa) -3.99% [at 11.6 µM] | activity change, negative = cytotoxicity (Hek293T) 2% [at 11.6 µM] | activity change, negative = cytotoxicity (JEG-3) 2.39% [at 11.6 µM] | activity change, negative = cytotoxicity (OV90) 6% [at 11.6 µM] | activity change, negative = cytotoxicity (PA-1) 7% [at 11.6 µM] | activity change, negative = cytotoxicity (SKOV3) -9.26% [at 11.6 µM] | activity change, negative = cytotoxicity (Tov-21-G) 4.35% [at 11.6 µM] | activity change, negative = cytotoxicity (Tov112D) 4.42% [at 11.6 µM]

C[C@@H]1C(=O)O[C@H]2[C@@H](O)C34[C@H]5C[C@@H](C(C)(C)C)C36[C@@H](OC(=O)[C@@H]6O)O[C@@]4(C(=O)O5)[C@@]12O (stereo partly specified)
inactive: Potency (C33A) | Potency (CAOV3) | Potency (CASKI) | Potency (Es-2) | Potency (HeLa) | Potency (Hek293T) | Potency (JEG-3) | Potency (OV90) | Potency (PA-1) | Potency (SKOV3) | Potency (Tov-21-G) | Potency (Tov112D)

COc1c2c(c(C)c3c1C(=O)OC3)O[C@@]1(C)CC(O)C(C(C)(C)O)[C@](C)(CCC(=O)O)[C@H]1C2 (stereo partly specified)
inactive: Potency (C33A) | Potency (CAOV3) | Potency (CASKI) | Potency (Es-2) | Potency (HeLa) | Potency (Hek293T) | Potency (JEG-3) | Potency (OV90) | Potency (PA-1) | Potency (SKOV3) | Potency (Tov112D)
active: Potency (Tov-21-G) 6.31 µM

C[C@@H]1O[C@@H](O[C@H]2[C@@H]3C=CO[C@@H](O[C@@H]4O[C@H](CO)[C@@H](O)[C@H](O)[C@H]4O)[C@@H]3[C@@]3(CO)O[C@@H]23)[C@H](OC(=O)/C=C/c2ccc(O)c(O)c2)[C@H](O)[C@H]1O
inactive: Potency (C33A) | Potency (CAOV3) | Potency (CASKI) | Potency (Es-2) | Potency (HeLa) | Potency (Hek293T) | Potency (JEG-3) | Potency (OV90) | Potency (PA-1) | Potency (SKOV3) | Potency (Tov-21-G) | Potency (Tov112D)

C[C@H]1CC[C@@]2(OC1)O[C@H]1CC3C4CC[C@H]5C[C@@H](O)[C@H](O)C[C@]5(C)C4=CC(=O)[C@]3(C)[C@H]1[C@@H]2C (stereo partly specified)
inactive: Potency (C33A) | Potency (CAOV3) | Potency (CASKI) | Potency (Es-2) | Potency (HeLa) | Potency (Hek293T) | Potency (JEG-3) | Potency (OV90) | Potency (PA-1) | Potency (SKOV3) | Potency (Tov-21-G) | Potency (Tov112D)

Cc1cc2c(c(=O)[nH]1)OC(C(O)CC(C)C)O2 (stereo unspecified)
inactive: Potency (C33A) | Potency (CAOV3) | Potency (CASKI) | Potency (Es-2) | Potency (HeLa) | Potency (Hek293T) | Potency (JEG-3) | Potency (OV90) | Potency (PA-1) | Potency (SKOV3) | Potency (Tov-21-G) | Potency (Tov112D)

C=C[C@H]1[C@H](O[C@@H]2O[C@H](CO)[C@@H](O)[C@H](O)[C@H]2O)OC=C(C(=O)OC)[C@H]1C/C=C(/C=O)[C@@H]1C(C(=O)OC)=CO[C@@H](O[C@@H]2O[C@H](CO)[C@@H](O)[C@H](O)[C@H]2O)[C@@H]1C=C
inactive: Potency (C33A) | Potency (CAOV3) | Potency (CASKI) | Potency (Es-2) | Potency (HeLa) | Potency (Hek293T) | Potency (JEG-3) | Potency (OV90) | Potency (PA-1) | Potency (SKOV3) | Potency (Tov-21-G) | Potency (Tov112D)

COC(=O)CCC(=O)OC[C@]1(C)CCC[C@@]2(C)C3CC[C@]4(C)C=CC3(CCC12)C4 (stereo partly specified)
inactive: Potency (C33A) | Potency (CAOV3) | Potency (CASKI) | Potency (Es-2) | Potency (HeLa) | Potency (Hek293T) | Potency (JEG-3) | Potency (OV90) | Potency (PA-1) | Potency (SKOV3) | Potency (Tov-21-G) | Potency (Tov112D)

C[C@@H]1C[C@@H](O)[C@@]23CO[C@@H](O)[C@@H]2CCC[C@@H]3[C@@]12C[C@@H](c1ccoc1)OC2=O
inactive: Potency (C33A) | Potency (CAOV3) | Potency (CASKI) | Potency (Es-2) | Potency (HeLa) | Potency (Hek293T) | Potency (JEG-3) | Potency (OV90) | Potency (PA-1) | Potency (SKOV3) | Potency (Tov-21-G) | Potency (Tov112D)

CC1=C(C)C(=O)OC(C(C)C2CCC3C4CC=C5CC(OC6OC(COC7OC(CO)C(O)C(O)C7O)C(O)C(O)C6O)CC(O)C5(C)C4CCC23C)C1 (stereo unspecified)
inactive: Potency (C33A) | Potency (CAOV3) | Potency (CASKI) | Potency (Es-2) | Potency (HeLa) | Potency (Hek293T) | Potency (JEG-3) | Potency (OV90) | Potency (PA-1) | Potency (SKOV3) | Potency (Tov-21-G) | Potency (Tov112D)

COC(=O)CC(O)C1OC(c2ccccc2)C(O)C1O (stereo unspecified)
inactive: Potency (C33A) | Potency (CAOV3) | Potency (CASKI) | Potency (Es-2) | Potency (HeLa) | Potency (Hek293T) | Potency (JEG-3) | Potency (OV90) | Potency (PA-1) | Potency (SKOV3) | Potency (Tov-21-G) | Potency (Tov112D)

CC(c1ncncc1F)C(O)(Cn1cncn1)c1ccc(F)cc1F (stereo unspecified)
inactive: Potency (C33A) | Potency (CAOV3) | Potency (CASKI) | Potency (Es-2) | Potency (HeLa) | Potency (Hek293T) | Potency (JEG-3) | Potency (OV90) | Potency (PA-1) | Potency (SKOV3) | Potency (Tov-21-G) | Potency (Tov112D)

— PubChem BioAssay (NCATS)
